Test [1] can be described thus: resazurin metabolic signal in HepG2 cells – cell-based, resazurin fluorescence, 24 h, PK04 Diversity Set, profiling panel (AID 1172). Note: test concentration not given here. Conditions: HepG2 viability, higher = more signal. For orientation: The colour change of resazurin is a common sign of viable cells or microbes.
A short description of test [2]: budding yeast growth changes without added modifier – OD600, strain BY4716, 24 h, basal condition, primary screen (AID 1173). Particulars: S. cerevisiae BY4716 growth, OD600, 24 h; higher = more signal, called active from +8 up or from −8 down.
A short description of test [3]: viability profiling in MM1S myeloma cells – cell-based, resazurin fluorescence, basal, 24 h, PK04 Diversity Set, profiling panel (AID 1174).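 Note: MM1S multiple myeloma cell line; test concentration not given here.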 Particulars: higher = more signal, called active from +8 up or from −8 down.
For test [4], the target named is Dihydroorotate dehydrogenase (quinone), mitochondrial (Plasmodium falciparum (isolate 3D7)) (UniProt Q08210). The test is described as follows: inhibition of P. falciparum DHODH – biochemical, C-terminal His tag, absorbance 600 nm, primary screen (AID 1175).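 Note: recombinant parasite enzyme with a five histidine tag at its C terminus; test concentration not given here.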 Particulars: PfDHODH enzyme, DCIP absorbance 600 nm; higher = more signal, called active from +8 up or from −8 down.

Test [5] can be described thus: inhibition of PAO1 biofilm formation – strain PAO1, LB-PBS medium, absorbance 600 nm, primary screen (AID 1176). Note: test concentration not given here. Conditions: P. aeruginosa PAO1 growth/biofilm, A600, 12 h; higher = more signal.
Test [6] in a line: growth modulation of vineyard yeast isolate – strain RM11-1a, OD600, basal, 24 h, primary screen (AID 1177).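 Note: cultures grown under basal conditions with no added stressor; test concentration not given here.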 Conditions: S. cerevisiae RM11-1a growth, OD600, 24 h; higher = more signal, called active from +8 up or from −8 down.
The nature of test [7]: growth of efflux-deficient E. coli DRC39 – strain DRC39, OD650, 24 h, E. coli filamentation inducers, primary screen (AID 1178).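 Note: growth measured as culture turbidity by optical density at 650 nm; test concentration not given here.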 Conditions: E. coli DRC39 acrAB, higher = more signal, called active from +8 up or from −8 down.
A short description of test [8]: growth of efflux-deficient E. coli DRC39 – strain DRC39, OD650, 48 h, E. coli filamentation inducers, primary screen (AID 1179).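 Note: screen aims at cell division blockers that make cells filament.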 Conditions: E. coli DRC39 delta-acrAB growth, higher = more signal, called active from +8 up or from −8 down.
A short description of test [9]: viability profiling in RPMI8226 myeloma cells – cell-based, resazurin fluorescence, basal, 24 h, PK04 Diversity Set, profiling panel (AID 1180).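 Note: RPMI8826 multiple myeloma cell line at 5000 cells per well; test concentration not given here.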 Particulars: higher = more signal.
Test [10] concerns the target E3 ubiquitin-protein ligase XIAP (Homo sapiens) (UniProt P98170). The test is described as follows: small molecules binding XIAP protein – biophysical, small-molecule microarray, fluorescence 635 nm, primary screen (AID 1181).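 Note: score merges 667 nm emission and signal to noise over triplicate slides.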 Conditions: higher = more signal.

Activity calls are given as the source filed them. Unless noted, the rule behind the calls is not given here.

E3 ubiquitin-protein ligase XIAP (Homo sapiens), sequence (P98170 whole entry, looked up): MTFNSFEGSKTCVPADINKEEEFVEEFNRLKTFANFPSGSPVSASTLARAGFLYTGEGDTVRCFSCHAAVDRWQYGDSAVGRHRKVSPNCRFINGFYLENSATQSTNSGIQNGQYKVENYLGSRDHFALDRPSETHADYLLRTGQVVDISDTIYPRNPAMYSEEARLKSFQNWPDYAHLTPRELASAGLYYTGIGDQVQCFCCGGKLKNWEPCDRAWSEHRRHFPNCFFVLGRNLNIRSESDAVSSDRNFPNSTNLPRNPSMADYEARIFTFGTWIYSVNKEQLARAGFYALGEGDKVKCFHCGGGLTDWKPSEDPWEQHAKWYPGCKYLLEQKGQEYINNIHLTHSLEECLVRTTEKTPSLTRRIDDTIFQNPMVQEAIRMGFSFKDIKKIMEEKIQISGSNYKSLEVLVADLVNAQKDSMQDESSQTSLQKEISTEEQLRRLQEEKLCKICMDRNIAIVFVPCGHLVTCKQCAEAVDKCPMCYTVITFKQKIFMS
Dihydroorotate dehydrogenase (quinone), mitochondrial (Plasmodium falciparum (isolate 3D7)), sequence (Q08210 whole entry, looked up): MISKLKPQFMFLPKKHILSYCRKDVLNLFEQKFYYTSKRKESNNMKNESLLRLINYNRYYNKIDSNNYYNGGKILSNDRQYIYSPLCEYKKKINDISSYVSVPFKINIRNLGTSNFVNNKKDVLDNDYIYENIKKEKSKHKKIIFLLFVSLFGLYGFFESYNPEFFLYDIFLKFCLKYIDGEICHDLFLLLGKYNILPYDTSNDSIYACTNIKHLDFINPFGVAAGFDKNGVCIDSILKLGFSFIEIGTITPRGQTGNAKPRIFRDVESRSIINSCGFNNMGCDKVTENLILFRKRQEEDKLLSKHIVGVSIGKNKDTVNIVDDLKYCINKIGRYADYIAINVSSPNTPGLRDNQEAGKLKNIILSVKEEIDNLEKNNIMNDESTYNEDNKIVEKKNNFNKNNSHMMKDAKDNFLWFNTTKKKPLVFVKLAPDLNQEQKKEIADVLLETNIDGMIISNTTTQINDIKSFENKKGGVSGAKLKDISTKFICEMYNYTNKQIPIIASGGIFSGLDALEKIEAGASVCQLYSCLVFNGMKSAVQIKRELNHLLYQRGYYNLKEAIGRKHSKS

On to `COC(=O)[C@H](C)NC(=O)CCC1CC(OC(=O)NCCc2ccc(F)cc2)CC2(CCCC(COC(=O)NCCc3ccc(Cl)cc3)O2)O1` (stereo not given in full), for which the z-score is 0.315 in [1]; 0.592 (inactive) in test [2]; 0.349 (inactive) in test [3]; 0.45 (inactive) in [5]; 0.825 (inactive) in [6]; 0.718 (inactive) in test [7]. In addition, the z-score in test [8] is 0.942 (inactive); in test [9], 0.761. Moreover, the composite z-score in test [4] was -0.532 (inactive); in test [10] it was -0.0918.

On to `CC(C)CN1CCc2nc(-c3ccccc3)c3c(c2CC1)CO[C@@H](C)C3`, for which the z-score in test [1] is 0.652; in test [2] it was -0.368 (inactive); in [3] it was 0.389 (inactive); in test [5] it was -0.458 (inactive); in test [6] it was -0.284 (inactive); in test [7] it was -0.274 (inactive). The z-score in test [8] was -0.328 (inactive); in test [9], 0.711. Moreover, the composite z-score is 0.496 (inactive) in test [4] and -0.0964 in test [10].

With `CCOC(=O)NN=C1C[C@@H](O)[C@@H](O)[C@@H]2[C@@H]3C(=O)N(C[C@@H]4CCCO4)C(=O)[C@@H]3CC[C@@H]12`, the z-score is 0.208 in [1]; 0.623 (inactive) in test [2]; -0.307 (inactive) in test [3]; -0.674 (inactive) in test [5]; 0.664 (inactive) in test [6]; 0.914 (inactive) in test [7]. Moreover, the z-score in test [8] was 1.4 (inactive); in [9], 0.0557. Besides, the composite z-score in test [4] was -0.851 (inactive); in test [10], 0.0432.

For `O=C1CCCC2OC12C(O)CCc1ccccc1` (stereo not given), the z-score was -1.06 in test [1]; -0.372 (inactive) in test [2]; -0.397 (inactive) in test [3]; -0.127 (inactive) in test [5]; 0.142 (inactive) in test [6]; 0.637 (inactive) in [7]. Besides, the z-score is 0.489 (inactive) in [8] and 0.145 in test [9]. Moreover, the composite z-score is -0.103 (inactive) in test [4] and -0.0238 in test [10].

With `CCN1C(=O)[C@H]2[C@H]3[C@H](O)[C@H](O)CC(=NO[C@@H]4O[C@H](CO)[C@@H](O)[C@H](O)[C@H]4O)[C@@H]3CC[C@H]2C1=O`, the z-score in test [1] was -0.59; in test [2], -0.369 (inactive); in [3] it was -0.596 (inactive); in test [5], -0.343 (inactive); in [6], -0.654 (inactive); in test [7], 0.226 (inactive). Further, the z-score in test [8] is 0.117 (inactive); in test [9], -0.922. Moreover, the composite z-score in test [4] was -0.794 (inactive); in test [10], 0.0623.

On to `C[C@@H]1CC[C@H]2C(=O)O[C@H](COc3ccc(C(C)(C)C)cc3)CN2[C@H]1c1ccc(Br)cc1`, for which the z-score is 0.182 in test [1]; 0.789 (inactive) in test [2]; 0.837 (inactive) in test [3]; 0.18 (inactive) in test [5]; 1.71 (inactive) in test [6]; -0.474 (inactive) in [7]. In addition, the z-score in [8] is -0.438 (inactive); in test [9], 1.12. The composite z-score in test [4] is 0.702 (inactive); in test [10], -0.0118.

Turning to `C[C@H]1CC[C@@H](C(=O)O)N[C@@H]1c1ccc(C#CCN(C)C)cc1`, the z-score in test [1] was 0.378; in test [2] it was -1.07 (inactive); in [3] it was 0.584 (inactive); in [5], -0.458 (inactive); in test [6], -0.191 (inactive); in test [7] it was 0.554 (inactive). The z-score in [8] is 0.15 (inactive); in [9], 0.22. Also, the figures for the composite z-score in test [4] and in test [10] were 0.666 (inactive) and 0.256, respectively.

For `CN(C)CCCNC(=O)[C@@H]1c2ccccc2C(=O)N(Cc2cc(F)cc(C(F)(F)F)c2)[C@H]1c1ccc(CO)cc1`, the z-score in test [1] was 0.0356; in test [2], -0.473 (inactive); in test [3], -0.62 (inactive); in [5], 0.348 (inactive); in test [6] it was 0.0333 (inactive); in test [7], -0.0392 (inactive). For the same molecule, the z-score in [8] is -0.578 (inactive); in test [9], -0.359. Moreover, the results for the composite z-score in test [4] and in test [10] were 0.0999 (inactive) and -0.0172, respectively.

For the molecule `O=C1c2ccccc2[C@@]2(Cc3ccccc3N(C3CC3)C2=O)[C@H](c2ccc(CO)cc2)N1Cc1ccccc1C(F)(F)F`, the z-score is -0.506 in [1]; 0.194 (inactive) in [2]; 0.187 (inactive) in [3]; 0.242 (inactive) in [5]; -0.887 (inactive) in test [6]; -0.201 (inactive) in test [7]. Besides, the z-score in test [8] is -0.136 (inactive); in test [9], -0.398. Also, the results for the composite z-score in [4] and in test [10] were -9.3 (active) and 0.0428, respectively.

As to `COc1ccc(OC[C@H]2Cc3c(-c4ccccc4)nc4c(c3CO2)CN(CCOc2ccccc2)CC4)cc1`, the z-score in [1] was -0.376; in test [2], -2.37 (inactive); in test [3], -0.0593 (inactive); in test [5] it was -0.765 (inactive); in [6], -0.314 (inactive); in test [7], -1.17 (inactive). The z-score in test [8] was -0.458 (inactive); in test [9], 0.578. In addition, the composite z-score is -3.16 (inactive) in [4] and -0.111 in test [10].

`CCOC(=O)CCN1C(=O)[C@H]2[C@H]3[C@H](O)[C@H](O)CC(=NOC[C@@H](O)COCc4ccco4)[C@H]3CC[C@H]2C1=O`: the z-score in test [1] is -0.749; in [2] it was -11.7 (active); in test [3], -0.0452 (inactive); in test [5] it was 0.0122 (inactive); in test [6], -0.788 (inactive); in test [7], 0.558 (inactive). Further, the z-score is -0.899 (inactive) in [8] and -0.424 in [9]. For the same molecule, the composite z-score is -2.45 (inactive) in [4] and 0.123 in test [10].

In the case of `CC1(C)OCC(C(O)C2=CCCCC2=O)CO1` (stereo not given), the z-score is -0.786 in test [1]; -0.124 (inactive) in test [2]; 0.665 (inactive) in test [3]; 1.49 (inactive) in test [5]; 0.205 (inactive) in test [6]; -0.85 (inactive) in test [7]. The z-score in test [8] is -2.63 (inactive); in test [9], 0.297. The composite z-score in test [4] was 0.523 (inactive); in test [10] it was -0.294.

In the case of `C[C@@H](c1ccccc1)N1C(=O)[C@H]2[C@H]3[C@H](O)[C@H](O)CC(=NOC[C@@H](O)COCc4ccco4)[C@@H]3CC[C@H]2C1=O`, the z-score was -0.52 in test [1]; 0.984 (inactive) in test [2]; -0.422 (inactive) in test [3]; 0.176 (inactive) in test [5]; 0.819 (inactive) in test [6]; -0.892 (inactive) in test [7]. The results for the z-score in [8] and in test [9] were -0.41 (inactive) and 0.2, respectively. The composite z-score in [4] was 0.407 (inactive); in test [10], -0.131.
